Records with an inconclusive call do not appear. Where a call stands in place of a potency, no number is given. Activity calls are given as the source filed them. Calls follow the shape of the dose curve; as a rule, active = well fitted curve in the direction sought with a large enough effect; inconclusive = small, poorly fitted or top-dose-only effect, or another doubt; inactive = no such curve, though single readings can be large; an effect the other way counts as inactive or inconclusive.
Experiments:
[1] = target: Cytochrome P450 3A4 (Homo sapiens) (UniProt P08684); assay: qHTS Assay for Inhibitors and Substrates of Cytochrome P450 3A4 (AID 884); also: nearly all actives have a fitted effect of over 50% in size; also: potency is read from the fitted curve at half-maximal effect
Cytochrome P450 3A4 (Homo sapiens), sequence (P08684 whole entry, looked up): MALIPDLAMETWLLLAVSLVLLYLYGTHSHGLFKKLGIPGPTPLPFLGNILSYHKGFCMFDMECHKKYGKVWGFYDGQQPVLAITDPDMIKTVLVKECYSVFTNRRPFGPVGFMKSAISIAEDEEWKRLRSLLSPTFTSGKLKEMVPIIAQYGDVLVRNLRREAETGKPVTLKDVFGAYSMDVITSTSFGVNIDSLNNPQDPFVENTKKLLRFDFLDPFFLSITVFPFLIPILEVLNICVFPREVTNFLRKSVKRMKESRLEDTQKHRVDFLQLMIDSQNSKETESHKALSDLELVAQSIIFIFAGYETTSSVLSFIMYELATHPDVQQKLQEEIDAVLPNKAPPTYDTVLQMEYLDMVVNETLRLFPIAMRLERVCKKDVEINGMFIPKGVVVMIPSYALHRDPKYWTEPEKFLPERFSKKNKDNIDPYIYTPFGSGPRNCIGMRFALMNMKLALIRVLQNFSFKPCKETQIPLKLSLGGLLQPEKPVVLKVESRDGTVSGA
Outline: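 20 nM human CYP3A4 with 25 uM Luciferin-PPXE (at KM) in 200 mM KPO4, preincubated 10 min with compound; NADPH regeneration started a 60 min RT reaction. Luciferin detected by luminescence, normalized to 57 uM ketoconazole as full inhibition.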

[2] = Confirmation and Secondary Assay for Modulators of Hemoglobin Beta Chain Splicing at IVS2 654 locus (AID 910);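 also: HeLa cells stably carrying EGFP split by mutant beta-globin IVS2-654 intron; per-well total GFP intensity by laser scanning cytometry after 2-day treatment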
Outline: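 Readout: per-well total peak green fluorescence (488 nm ex, 500–520 nm em) from objects 5–250 µm, reflecting correct splicing of an EGFP-654 reporter. Compounds were applied for 2 days at 37 °C to overnight-plated HeLa EGFP-654 cells; controls were DMSO and 500 nM IVS2-654 PNA.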

[3] = target: Ubiquitin carboxyl-terminal hydrolase 1 (Homo sapiens) (UniProt O94782); assay: Inhibitors of USP1/UAF1: Pilot qHTS (AID 504865); also: nearly all actives have a fitted effect of over 35% in size; also: potency is read from the fitted curve at half-maximal effect
Ubiquitin carboxyl-terminal hydrolase 1 (Homo sapiens), sequence (O94782 whole entry, looked up): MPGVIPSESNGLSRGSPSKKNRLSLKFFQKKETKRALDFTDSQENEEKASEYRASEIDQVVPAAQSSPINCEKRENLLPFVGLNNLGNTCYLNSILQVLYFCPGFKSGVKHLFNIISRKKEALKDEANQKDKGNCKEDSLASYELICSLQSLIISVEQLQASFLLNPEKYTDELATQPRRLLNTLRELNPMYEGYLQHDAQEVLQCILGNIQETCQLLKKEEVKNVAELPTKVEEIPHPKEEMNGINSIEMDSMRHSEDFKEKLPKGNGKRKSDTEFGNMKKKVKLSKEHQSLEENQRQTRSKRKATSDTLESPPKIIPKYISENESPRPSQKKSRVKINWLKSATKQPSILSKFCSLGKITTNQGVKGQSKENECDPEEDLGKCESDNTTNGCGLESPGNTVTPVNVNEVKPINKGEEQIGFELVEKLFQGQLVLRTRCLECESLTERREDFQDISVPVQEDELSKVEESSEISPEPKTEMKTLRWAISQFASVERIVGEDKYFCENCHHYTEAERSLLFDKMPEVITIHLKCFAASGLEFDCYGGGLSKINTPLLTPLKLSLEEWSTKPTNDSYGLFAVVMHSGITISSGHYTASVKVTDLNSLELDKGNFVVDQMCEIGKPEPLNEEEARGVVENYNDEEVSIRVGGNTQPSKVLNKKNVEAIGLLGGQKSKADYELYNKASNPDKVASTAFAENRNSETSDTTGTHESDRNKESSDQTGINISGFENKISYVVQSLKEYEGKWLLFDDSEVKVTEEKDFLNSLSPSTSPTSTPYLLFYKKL
Outline: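 1nM USP1/UAF1 + cpd, 15 min RT; start w/ Ub-Rho 150nM final; kinetic FL 480/540 nm, 6 reads q60 s. Buffer 50mM HEPES pH 7.8, 0.5mM EDTA, 1mM TCEP, 0.01% Tween-20, 0.1 mg/ml BSA.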

[4] = target: Cytochrome P450 3A4 (Homo sapiens) (UniProt P08684); assay: qHTS Assay for Activators of Cytochrome P450 3A4 (AID 885); also: nearly all actives have a fitted effect of over 65% in size
Outline: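 Quantitative HTS format: compounds preincubated with 20nM human CYP3A4 and Luciferin-PPXE substrate at KM, reaction started by NADPH regeneration, stopped after 60 min, luciferase luminescence read 20 min later.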

[5] = target: DNA dC->dU-editing enzyme APOBEC-3G (Homo sapiens) (UniProt Q9HC16); assay: qHTS for inhibitors of Vif-A3G interactions: Validation (AID 588379)
DNA dC->dU-editing enzyme APOBEC-3G (Homo sapiens), sequence (Q9HC16 whole entry, looked up): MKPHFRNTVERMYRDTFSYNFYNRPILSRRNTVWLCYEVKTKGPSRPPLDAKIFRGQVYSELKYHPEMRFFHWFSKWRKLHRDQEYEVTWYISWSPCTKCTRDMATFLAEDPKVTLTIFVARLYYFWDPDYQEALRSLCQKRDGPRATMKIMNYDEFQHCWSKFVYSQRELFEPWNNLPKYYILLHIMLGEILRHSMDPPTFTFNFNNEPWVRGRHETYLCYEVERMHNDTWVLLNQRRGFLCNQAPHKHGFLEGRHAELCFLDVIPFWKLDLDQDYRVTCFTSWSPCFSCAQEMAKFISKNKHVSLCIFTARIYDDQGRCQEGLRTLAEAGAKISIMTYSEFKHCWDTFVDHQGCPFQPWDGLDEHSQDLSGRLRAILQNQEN
Outline: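 HeLa cells stably expressing Vif and A3G-eYFP, 700 cells/well, incubated overnight at 37 deg C, then exposed to compound overnight at 37 deg C. Inhibition of Vif-mediated degradation read as increased yellow fluorescence (Ex 488/Em 500-530) by laser-scanning cytometry.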

[6] = Confirmation and Secondary Assay for Modulators of Hemoglobin Beta Chain Splicing at IVS2 705 locus (AID 930);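 also: HeLa cells stably expressing the EGFP-705 splicing reporter; GFP fluorescence per well restored by corrected splicing of the IVS2-705 intron in EGFP; series mostly up to about 46 µM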
Outline: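 Assay measures total GFP intensity per well in HeLa EGFP-705 cells after 2 days with compound; mis-splicing normally truncates EGFP, so fluorescence indicates corrected splicing.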

[7] = target: Luciferin 4-monooxygenase (Photinus pyralis) (UniProt P08659); assay: Biochemical firefly luciferase enzyme assay for NPC (AID 624030);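 also: purified P. pyralis luciferase at 10 nM with luciferin and ATP substrate; series mostly up to about 59 µM; nearly all actives have a fitted effect of over 70% in size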
Luciferin 4-monooxygenase (Photinus pyralis), sequence (P08659 whole entry, looked up): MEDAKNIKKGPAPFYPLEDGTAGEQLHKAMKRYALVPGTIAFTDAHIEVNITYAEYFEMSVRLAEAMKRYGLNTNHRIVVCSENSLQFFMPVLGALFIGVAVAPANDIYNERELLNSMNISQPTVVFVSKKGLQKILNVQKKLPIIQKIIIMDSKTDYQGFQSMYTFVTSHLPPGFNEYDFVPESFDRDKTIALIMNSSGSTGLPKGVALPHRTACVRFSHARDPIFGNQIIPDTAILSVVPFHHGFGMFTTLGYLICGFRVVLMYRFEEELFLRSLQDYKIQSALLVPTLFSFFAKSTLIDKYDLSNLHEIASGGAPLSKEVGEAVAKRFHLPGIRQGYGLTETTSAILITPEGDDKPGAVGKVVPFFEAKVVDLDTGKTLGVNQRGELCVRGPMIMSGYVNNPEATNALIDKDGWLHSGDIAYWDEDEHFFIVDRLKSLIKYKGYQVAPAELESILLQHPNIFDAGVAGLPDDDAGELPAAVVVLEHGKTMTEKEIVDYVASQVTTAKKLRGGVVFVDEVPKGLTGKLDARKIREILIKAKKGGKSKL
Outline: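 Direct inhibition of firefly luciferase enzyme (10 nM final, 50 mM Tris Acetate) assessed by luminescence within 5 minutes. Percent activity scaled between DMSO and PTC124 positive control, with concentration-effect curves classified by fit quality and response.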

Compound | Potency [1] | outcome [2] | Potency [3] | Potency [4] | Potency [5] | outcome [6] | Potency [7]
CC(=O)c1ccc[nH]1 | inactive | inactive | inactive | – | – | – | –
COc1ccc2c(=O)c(-c3ccccc3)coc2c1 | – | – | inactive | inactive | inactive | – | –
NC(Cc1cnc[nH]1)C(=O)Nc1ccc2ccccc2c1 (stereo unspecified) | 2.51 µM (active) | inactive | inactive | inactive | – | inactive | –
Cn1c(=O)[nH]c(=O)c2[nH]cnc21 | inactive | inactive | inactive | – | – | inactive | –
CC1CC2C3CCC4=CC(=O)C=C[C@@]4(C)[C@]3(F)C(O)C[C@]2(C)[C@]1(O)C(=O)COP(=O)(O)O (stereo partly specified) | – | inactive | inactive | inactive | – | – | inactive
C[C@@]12CCC(OC(=O)c3ccccc3)CC1CCc1ccccc12 (stereo partly specified) | inactive | inactive | inactive | – | – | – | –
CC1(C)C=Cc2c(cc3occ(-c4ccc5c(c4)OCO5)c(=O)c3c2O)O1 | 25.1 µM (active) | inactive | inactive | inactive | – | inactive | –
O=c1c(-c2ccc(O)cc2)coc2c(C3OC(CO)C(O)C(O)C3O)c(O)ccc12 (stereo unspecified) | inactive | inactive | inactive | – | – | inactive | –
O=C1CC(c2ccccc2O)Oc2ccc(O)cc21 (stereo unspecified) | – | – | inactive | inactive | inactive | – | –
CCC1OC(=O)C(C)[C@@H](O[C@H]2C[C@@](C)(OC)C(O)C(C)O2)C(C)[C@@H](O[C@@H]2OC(C)CC(N(C)C)C2O)[C@@](C)(O)CC(C)C2NC(COCCOC)O[C@H](C2C)[C@@]1(C)O (stereo partly specified) | inactive | inactive | inactive | – | – | inactive | –
COC(=O)CCC(C)C1CCC2C3C(C[C@H](O)C12C)C1(C)CC[C@@H](O)CC1C[C@H]3O (stereo partly specified) | – | – | inactive | inactive | inactive | – | –
NC(N)=N/N=C\c1c(Cl)cccc1Cl | inactive | inactive | inactive | – | – | – | –
CSCCC(N)C(=O)NC(CC(C)C)C(=O)NC(Cc1ccccc1)C(=O)O (stereo unspecified) | inactive | inactive | inactive | – | – | inactive | –
CC1CC[C@@]23CCC4(C)[C@@]5(C)CCC6C(C)(C)C(=O)CC[C@@]6(C)C5C=C[C@@]4(OC2=O)C3C1C (stereo partly specified) | inactive | inactive | inactive | – | – | – | –
c1ccc(-c2csc(-c3nc4ccccc4[nH]3)n2)cc1 | 1.26 µM (active) | – | 22.4 µM (active) | inactive | – | – | –
OCC(O)C(O)C(O)C(O)C(O)CO (stereo unspecified) | inactive | inactive | inactive | – | – | – | –
C=C1C(=O)OC2C[C@@]3(C)CCCC(C)C3=CC12 (stereo partly specified) | 7.94 µM (active) | inactive | inactive | inactive | – | inactive | –
COC(=O)C1OC(=O)C2OC23[C@]2(C)C(OC(C)=O)CC4C(C)(C)C(=O)CC[C@]4(C)C2CC[C@@]13C (stereo partly specified) | inactive | inactive | inactive | – | – | – | –
CC1C(NC(=O)/C(=N/OC(C)(C)C(=O)O)c2csc(N)n2)C(=O)N1S(=O)(=O)O (stereo unspecified) | inactive | inactive | inactive | – | – | – | –
C[N+]1(C)C2CCC1CC(OC(=O)C(O)c1ccccc1)C2 (stereo unspecified) | inactive | inactive | inactive | – | – | inactive | inactive
CC(=O)OC1CC(OC(C)=O)[C@]2(C)C(CC(OC(C)=O)[C@@]3(C)C4=CC(=O)OC(c5ccoc5)[C@]4(C)CCC32)C1(C)C (stereo partly specified) | 10 µM (active) | inactive | inactive | inactive | – | – | –
OC[C@H]1O[C@@H](n2cnc3c(NCc4ccccc4)ncnc32)[C@H](O)[C@@H]1O | inactive | – | inactive | – | – | – | –
CN(C)c1ccc(O)c2c1C[C@@H]1C[C@H]3C(N(C)C)C(=O)C(C(N)=O)=C(O)[C@@]3(O)C(=O)C1=C2O (stereo partly specified) | – | inactive | inactive | inactive | – | inactive | inactive
COc1cccc2oc(-c3ccccc3)cc(=O)c12 | – | – | inactive | inactive | inactive | – | –
CC(=O)OC1CC2C(C)(C)C(=O)CC[C@]2(C)C2CC[C@]3(C)C(=CC(=O)OC3c3ccoc3)[C@]12C (stereo partly specified) | 6.31 µM (active) | inactive | inactive | inactive | – | – | –
COc1c2ccoc2c(OC)c2oc(=O)ccc12 | 2 µM (active) | inactive | inactive | inactive | – | inactive | –
COc1ccc2cc1Oc1ccc(cc1)CC1c3cc(c(OC)cc3CCN1C)Oc1c(OC)c(OC)cc3c1C(C2)N(C)CC3 (stereo unspecified) | inactive | inactive | inactive | – | – | inactive | –
CO[C@@]1(NC(=O)Cc2cccs2)C(=O)N2C(C(=O)O)=C(COC(N)=O)CSC21 (stereo partly specified) | inactive | inactive | inactive | – | – | – | –
CC(=O)OCC(=O)[C@@]1(O)CCC2C3CCC4=CC(=O)CC[C@]4(C)C3C(=O)C[C@]21C (stereo partly specified) | inactive | inactive | inactive | – | – | – | –
COc1cc(OC)c2c(=O)c(-c3ccccc3)coc2c1 | 15.8 µM (active) | inactive | inactive | inactive | – | inactive | –
